# From the supplement of paper PMC10338343
# ± gives the standard deviation.
# System: EfPiwi piRISC loaded with piRNA #1 (26 nt)
# Experiment: pre-steady-state target cleavage rate (min^-1); auxiliary factor: 500 nM Ephydatia muelleri Gtsf1; guide: piRNA #1 5'p-UGAGGUAGUAGGUUGUAUAGUAUCCA; MIWI and MILI are mouse PIWI proteins and EfPiwi is from a freshwater sponge; tags in brackets are library labels; higher = faster piRNA-guided slicing of the target
# Outline: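 In this Cleave-'n-Seq assay, uncleaved targets were sequenced and normalised to depth and to weakly complementary targets. They came from a transcribed, DNA-blocked target RNA library […] mixed with 1 nM active affinity-purified piRISC carrying one synthetic guide, with or without 500 nM GTSF1 partner protein, in HEPES–potassium acetate buffer at 33 °C for 0–8 or 0–960 min. After three trials were pooled and k3 was capped at 0.0001 min^-1, the pre-steady-state cleavage rate was obtained from a burst-and-steady-state fit.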
row,Sequence,pre-steady-state target cleavage rate
1,GGAGAGGAUACUAUACAAGCUACUACCUCA,0.00667 ± 0.003
2,GGAGACCUAUGAUAUGUUCCUACUCCCUCA,< 0.0001
3,GGAGACCUAUGAUAUGUACCUACUAUCCUCA,< 0.0001
4,GGAGUGGAUACUAUACAACUCUACUACCUCA,0.00493 ± 0.003
5,GGAGACCUAUGAAUAGAACCUUCUACCUCA,< 0.0001
6,GGAGACCUAUGAUAUGUACCUACAUACCUCA,< 0.0001
7,GGAGUCGAUACUAUACAACCUACAACCUCA,0.00324 ± 0.0017
8,GGAGUGGAUACUAUGACAACCUACUACCUCA,0.0114 ± 0.0053
9,GGAGACCUAUGAUAUGUUCCUACUACUCUCA,< 0.0001
10,GGAGACGAUACUAUACAACCUACUGCCUCA,0.00691 ± 0.0024
11,GGAGACCAUACUAUACAACCUACUACCAUCA,0.0041 ± 0.0029
12,GGAGACCAUACUCAUACAACCUACUACCUCA,0.0108 ± 0.0052
13,GGAGACGAAACUAUACAACCAACUACCUCA,0.0068 ± 0.0036
14,GGAGACGAUACUAUACAACCUACUACGCUCA,0.00415 ± 0.0014
15,GGAGUGGAUACUAUUCAACCUUCUACCUCA,0.00433 ± 0.0025
16,GGAGAGGAUAGUAUACAACCAACUACCUCA,0.00242 ± 0.0023
